# Data reported in PubChem BioAssay (NCATS).
# Inconclusive results are not listed. Unmarked numbers belong to inactive results. Calls of active or inactive are those of the source. The call rests on the fitted dose curve; in most records, active means well fitted cell-killing curve with a large enough effect; inconclusive means small, poorly fitted or top-dose-only effect; inactive means no such curve, though single readings can be large or run the other way.
# Test: qHTS of pediatric cancer cell lines to identify multiple opportunities for drug repurposing: Primary screen for Rh30 cells (AID 1347107); further: on the % scale 0 is the no-effect control and ±100 the full control effect; nearly all actives have a fitted effect of over 75% in size
# Details: Rh30 rhabdomyosarcoma viability, CellTiter-Glo luminescence, 48 h; series mostly up to 46 µM; activity change, negative = cytotoxic: at the top concentration
# Procedure, shortened: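 Cells (500-1,000/well) in growth media were settled 5 h at 37 degrees C, then given compounds for 48 h. Viability was read as CellTiter-Glo luminescence. Primary runs used MIPE at 11 points (0.78 nM-46 µM) and NPC at 8 points (0.59 nM-46 µM); follow-ups used 11 points.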
row,Compound,"activity change, negative = cytotoxic"
1,O=S1(=O)c2cccc3cccc(c23)N1CCCN1CCN(c2ccc(F)cc2)CC1,-1.36%
2,CNCC[C@@H](Oc1ccccc1C)c1ccccc1,10.5%
3,CC(C)(Oc1ccc(Cl)cc1)C(=O)O,15.4%
4,CN=C(NC#N)NCCSCc1csc(N=C(N)N)n1,23%
5,CCOC(=O)n1ccn(C)c1=S,6.43%
6,Cc1c(C)n(CCN(C)C)c2ccc(C(=O)OCCN(C)C)cc12,12.1%
7,CCOC(=O)/C=C(C)/C=C/C=C(C)/C=C/c1c(C)cc(OC)c(C)c1C,9.79%
8,COc1cccc(OC)c1C(=O)N[C@@H]1C(=O)N2[C@@H]1SC(C)(C)[C@@H]2C(=O)O,24.3%
9,CN(C/C=C/c1ccccc1)Cc1cccc2ccccc12,12.1%
10,C[C@H]1[C@H](NC(=O)/C(=N/OC(C)(C)C(=O)O)c2csc(N)n2)C(=O)N1S(=O)(=O)O (stereo in doubt),27.8%
11,CCN(CC)CCNC(=O)COc1ccc(Cl)cc1,30.9%
12,C[C@]12C=CC(=O)C=C1[C@@H](F)C[C@@H]1[C@@H]2[C@@H](O)C[C@@]2(C)[C@H]1CC[C@]2(O)C(=O)CO,22.2%
13,CC(C)(C(=O)c1cccnc1)c1cccnc1,27.1%
14,Cc1onc(-c2c(Cl)cccc2Cl)c1C(=O)N[C@@H]1C(=O)N2[C@@H]1SC(C)(C)[C@@H]2C(=O)O,17%
15,CC/C(=C(/CC)c1ccc(O)cc1)c1ccc(O)cc1,-0.327%
16,Cc1cc(=O)n(-c2ccccc2)n1C,16.7%
17,CCN(CC)C(=O)N1CCN(C)CC1,18.3%
18,CCN1CCN(c2cc3c(cc2F)c(=O)c(C(=O)O)cn3C2CC2)CC1,17.9%
19,CN=C(NC#N)Nc1ccc(C2=NNC(=O)CC2C)cc1 (configuration not stated),12.6%
20,CN1CCN(CCCN2c3ccccc3Sc3ccc(S(=O)(=O)N(C)C)cc32)CC1,27.4%
21,O=C1OC(c2ccc(O)cc2)(c2ccc(O)cc2)c2ccccc21,10.2%

# Test: qHTS of pediatric cancer cell lines to identify multiple opportunities for drug repurposing: Primary screen for Rh41 cells (AID 1347108); further: nearly all actives have a fitted effect of over 70% in size; further: potency means the concentration at half of the fitted maximal effect;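 on activity change, negative = cytotoxic: luminescence drop marks cytotoxic hits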
# Details: Rh41 rhabdomyosarcoma viability, CellTiter-Glo luminescence, 48 h; series mostly up to 46 µM; activity change, negative = cytotoxic: at the top concentration
# Procedure, shortened: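 Cells seeded at 500-1,000 cells/well in growth media, rested 5 hours at 37 degrees C, 5% CO2, then dosed; MIPE compounds at 11-point (from 0.78 nM) and NPC at 8-point (from 0.59 nM) final concentrations. Viability by CellTiter-Glo luminescence after 48 hours.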
Compound,"activity change, negative = cytotoxic",Potency
O=c1[nH]c(=O)n([C@H]2CCCO2)cc1F,6.43%,–
Cc1cccn2c(=O)c(-c3nnn[nH]3)cnc12,14.9% [at 16.1 µM],–
CCCCCCCCCCCCCCCC[N+](C)(C)CCN(Cc1ccc(OC)cc1)c1ncccn1,–,16.8 µM (active)
CCOc1ccc(NC(=O)CC(C)O)cc1 (configuration not stated),-3.7%,–
NC(CS)C(=O)O (configuration not stated),31.9%,–
O=C(Nc1ccc(Oc2ccc(Cl)cc2)c(Cl)c1)c1cc(I)cc(I)c1O,2.88%,–
COc1ccc(OC)c(C(O)CNC(=O)CN)c1 (configuration not stated),16.1%,–
COc1cccc(CCc2ccccc2OCC(CN(C)C)OC(=O)CCC(=O)O)c1 (configuration not stated),-6.05%,–
C[C@H](O)C(=O)Nc1c(I)c(C(=O)NC(CO)CO)c(I)c(C(=O)NC(CO)CO)c1I,34.5%,–
Cc1cc(N)c2cc(NC(=O)Nc3ccc4nc(C)cc(N)c4c3)ccc2n1,0.412%,–
NC(=O)CC[C@@H]1NC(=O)[C@H](Cc2ccccc2)NC(=O)[C@H](Cc2ccc(O)cc2)NC(=O)CCSSC[C@@H](C(=O)N2CCC[C@H]2C(=O)N[C@@H](CCCN=C(N)N)C(=O)NCC(N)=O)NC(=O)[C@H](CC(N)=O)NC1=O,9.41%,–
C[C@H]1C[C@H]2[C@@H]3CCC4=CC(=O)C=C[C@]4(C)[C@@]3(Cl)[C@@H](O)C[C@]2(C)[C@@]1(O)C(=O)CO,14.9%,–
NCCCC[C@H](N[C@@H](CCc1ccccc1)C(=O)O)C(=O)N1CCC[C@H]1C(=O)O,30.3%,–
CCCCC(CC)CN=C(N)NC(N)=NCCCCCCN=C(N)NC(N)=NCC(CC)CCCC (configuration not stated),–,21.1 µM (active)
CN1CCCC(CC2c3ccccc3Sc3ccccc32)C1 (configuration not stated),1.32%,–
O=S1(=O)c2cccc3cccc(c23)N1CCCN1CCN(c2ccc(F)cc2)CC1,0.131%,–
CNCC[C@@H](Oc1ccccc1C)c1ccccc1,14.4%,–
CC(C)(Oc1ccc(Cl)cc1)C(=O)O,13%,–
CN=C(NC#N)NCCSCc1csc(N=C(N)N)n1,24.5%,–
CCOC(=O)n1ccn(C)c1=S,5.7%,–
Cc1c(C)n(CCN(C)C)c2ccc(C(=O)OCCN(C)C)cc12,20.7%,–
CCOC(=O)/C=C(C)/C=C/C=C(C)/C=C/c1c(C)cc(OC)c(C)c1C,7.95%,–
COc1cccc(OC)c1C(=O)N[C@@H]1C(=O)N2[C@@H]1SC(C)(C)[C@@H]2C(=O)O,27.5%,–
CN(C/C=C/c1ccccc1)Cc1cccc2ccccc12,-4.18%,–
C[C@H]1[C@H](NC(=O)/C(=N/OC(C)(C)C(=O)O)c2csc(N)n2)C(=O)N1S(=O)(=O)O (stereo in doubt),32.3%,–
CCN(CC)CCNC(=O)COc1ccc(Cl)cc1,52.6%,–
